Test results taken from PubChem BioAssay AID1578 (Sanford-Burnham Center for Chemical Genomics, 2009).
About 3,000 (1%) of roughly 290,000 compounds were called active. This is one part of a sample in which actives are shown more often than they occur. Cut-off read from the data, not from the text of the source: active = inhibition mostly above about 36% (no sharp cut-off); inactive = mostly below about 34%.

Test: inhibition of NOD1-driven NF-kB reporter – cell-based, luminescence, uHTS, primary screen (AID 1578);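 note: HEK-293T reporter cells stimulated with the NOD1 agonist gamma-tri-DAP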
Settings: NOD1-driven NF-kB luciferase reporter cells, at 4 µM, active compounds read high

inhibition, active:
Nc1ccccc1Nc1cc(-c2ccccc2)[nH]n1 48.4%, O=C(O)c1[nH]c2ccccc2c1C(c1cc(Br)ccc1O)c1c(C(=O)O)[nH]c2ccccc12 76.6%, C=CCSc1nc(C)c(Cc2cccc3ccccc23)c(=O)[nH]1 41.9%, O=C(O)c1ccc(N/N=C/c2ccc3c(c2)OCO3)cc1 80.4%, O=C(/C(N=Nc1cccc(C(F)(F)F)c1)=C(/O)c1cccs1)C(F)(F)F 58.5%, CC/C(=N\NC(=S)Nc1cccc(C)c1)c1ccccc1 48.5%, CCCN(CCC)C(=O)c1c(NC(=O)CC)sc2c1CCCCC2 50.3%, O=C(Nc1nc(-c2ccccc2)c(-c2ccccc2)o1)c1ccc(F)cc1 97.4%, Cc1c(CCC(=O)NCCCCCC(=O)O)c(=O)oc2cc3occ(-c4ccccc4)c3cc12 34.3%, NC(=O)COc1cccc(/C=N/NC(=O)c2ccc(-n3cccc3)cc2)c1 39.2%, O=C(O)c1cccc(COc2ccc3c(c2)CCC3)c1 92.4%, Cn1c(N)c(C(=O)COC(=O)c2ccc(Cl)c(S(=O)(=O)N3CCCCC3)c2)c(=O)n(C)c1=O 64.3%, CCCc1nnc(NC(=O)CCC(=O)NC2CCCc3ccccc32)s1 (configuration not stated) 89.6%, O=C(c1cc2sccc2n1Cc1ccccc1)N1CCCc2ccccc21 34.8%, CCO[C@H]1OC(C(=O)N2CCCCCCC2)=C[C@@H](C)[C@@H]1CCCO 40%, CC(=O)n1cc(N(C(=O)CCl)c2ccc([N+](=O)[O-])cc2)c2ccccc21 38.7%, Cc1ccc(CSC2=NCCN2S(=O)(=O)c2ccc(F)cc2)cc1 48.3%

inhibition, inactive:
Fc1ccc(-c2ccc(/C=N\n3cnnc3)o2)cc1Cl 1.3%, O=C(c1ccc(Br)c([N+](=O)[O-])c1)N1CCN(Cc2ccccc2)CC1 -6.4%, O=C(CSc1nc2ccccc2c(=O)n1CCCN1CCOCC1)c1c[nH]c2ccccc12 41%, CC(NC(=O)CCc1c[nH]c2ccccc12)c1ccccc1 (configuration not stated) -38.3%, O/N=C\c1ccc(-c2ccccc2)o1 3.8%, O=C(CN1C(=O)c2ccccc2C1=O)Oc1ccc(Cl)cc1 -14.3%, O=C(CCCCl)Nc1c2c(nn1-c1ccccc1)CSC2 -34.6%, O=C(CC(CC(=O)c1ccccc1)c1ccccc1)c1ccccc1 -4.1%, N#C/C(=C/c1cccc([N+](=O)[O-])c1)c1nnc2n1CCCCC2 -32.4%, O=C(COC(=O)c1ccco1)Nc1ccccc1[N+](=O)[O-] -4.7%, CC(=O)NC1(c2ccccc2)CCN(c2nc(C)cc(C)n2)CC1 -0.9%, O=C(Nc1ccc(OCC(F)(F)C(F)F)cc1)c1ccncc1 -18.2%, CC(C)(C)c1ccc(C(=O)Nc2ccc(NC(=O)C(=O)O)cc2)o1 -19%, FC(F)(F)c1ccc(C2NCCc3sccc32)cc1 (configuration not stated) -38.2%, COc1ccc(-c2[nH]ncc2CN2CCCC2c2nonc2C)c(F)c1 (configuration not stated) -55.4%, Cc1ccccc1NC(=O)CC1c2ccccc2CC(C)(C)N1C (configuration not stated) -25.6%, C=CCOc1c(CNc2ccc(C(=O)O)cc2)cccc1OC -2.4%, CC1(O)CC(c2ccc(Cl)cc2)=NN1C(=O)c1ccc(Cl)cc1 (configuration not stated) -27.7%, Cc1cc(-n2c(C)cc(C(=O)CSc3nc(N)cc(=O)[nH]3)c2C)no1 9.7%, O=C(c1ccc(N2CCCC2=O)cc1)N1CCN(c2ccc(Cl)cc2)CC1 -4.5%, O=C1c2ccccc2-c2onc3c(Oc4ccccc4)cc(O)c1c23 -15.3%, CCCCn1c(Oc2ccc(C(=O)OC)cc2)nc2c1c(=O)n(C)c(=O)n2C 9.2%, Cn1c(N)c(C(=O)CCl)c(=O)n(Cc2ccccc2)c1=O 43.7%, Oc1ccc2ccccc2c1/C=N/Nc1ccccc1 -38.9%, O=C(CSCc1cnn(-c2ccccc2)c1-n1cccc1)NCc1ccccn1 -18.4%, CC(=O)c1cccc(CN2CCN(C3CCCCC3)C(CCO)C2)c1 (configuration not stated) -6.2%, CCOC(=O)CSc1nc(N)c(C#N)cc1C#N -40.2%, C/C(=N/NC(=O)c1ccc(C)s1)c1cccnc1 -53.1%, CC(=O)c1c(C)[nH]c(C(=O)Nc2nc(C)cs2)c1C 12.4%, CCCN1CCN(C(=O)c2oc3c(Cl)cccc3c2C)CC1 11.7%, COc1ccc(CNC(=O)c2csc(Cc3ccc(Cl)cc3)n2)cc1 25.6%, N#C/C(=C(/O)c1ccc([N+](=O)[O-])o1)c1nc2ccccc2[nH]1 -7.3%, O=C(c1ccc(Cn2c(=O)[nH]c3ccccc3c2=O)cc1)N1CCN(c2ccccn2)CC1 -8.3%, CC(NC(=S)Nc1ccc(OC(F)F)c(Cl)c1)C(C)(C)C (configuration not stated) -14.8%, CCOC(=O)N1CCC(NC(=O)CN2C(=O)CSc3nc(C)cc(C)c32)CC1 -2.4%, N#C/C(=C(/O)CCl)c1nc(-c2ccccc2)cs1 -4.2%, O=C(NC(=S)NCCO)c1sc2ccccc2c1Cl -51.4%, CCOc1ccccc1NC(=O)C(C)CC (configuration not stated) -23.5%, O=C(N/N=C/c1ccccn1)c1ccc(N/N=C/c2ccccn2)cc1 -58.4%, COc1ccc(-c2nnc3sc(C4CCCCC4)nn23)cc1OC 9.5%, O=C(O)c1ccc2cc[nH]c2c1 7%, CN1CCN(C(=O)/C(=C/c2ccccc2F)NC(=O)c2ccccc2)CC1 -17.7%, O=C(N/N=C/C(Cl)=C/c1ccc([N+](=O)[O-])cc1)C(=O)Nc1cccc(C(=O)O)c1 -14.1%, COc1ccc(C(C)=O)cc1CC(=O)Nc1ccccc1-c1ccccc1 -4.6%, CCNC1=C(Cl)C(=O)c2ccccc2C1=O 4.8%, Cc1cccc(C(P(=O)(c2ccccc2)c2ccccc2)P(=O)(c2ccccc2)c2ccccc2)n1 -2.9%, O=C(CNS(=O)(=O)c1cccc2nsnc12)NC1CCCCC1 -5.2%, O=C(/C(=C/O)N=Nc1ccccc1)c1cccs1 -9.4%, Cc1nc(N2CCN(c3ccccn3)CC2)c2c(C)c(C(=O)Nc3c(F)cc(F)cc3Br)sc2n1 -28.6%, CC1Cc2c([nH]c3ccccc23)C(=O)N1 (configuration not stated) 26.8%, Fc1ccc(NC(=S)Nc2ccc(Cl)cc2Cl)cc1 -28.8%, CCCCc1oc2ccccc2c1C(=O)c1cc(I)c(OCCN(CC)CC)c(I)c1 -7.6%, CCOc1ccc(NC(=O)c2cc(=O)[nH]c3ccccc23)cc1 -21.6%, CCCCCn1c(=O)[nH]c2cc(C(=O)N3CCN(CC)CC3)ccc2c1=O -4%, CC(C)OCCCNC(=O)c1cc(-c2cccnc2)nc2ccccc12 -6.7%, Cc1ccc(N2C(=O)C3C(c4ccccc4)N4CCCN4C3(C)C2=O)cc1 (configuration not stated) -27.5%, O=C(CN(Cc1ccco1)C(=O)CNS(=O)(=O)c1ccc(F)cc1)NCCc1ccccc1 -27.1%, Cc1[nH][nH]c(=O)c1C(c1c(C)[nH][nH]c1=O)c1cn(Cc2ccc(Cl)c(Cl)c2)c2ccccc12 -18.9%, CCCCc1c(C)nc2ccc(Br)cc2c1SCCC#N 19.5%, N#CCC(=O)Nc1ccc(C(=O)OCC(=O)NCCCc2ccccc2)cc1 5.1%, CCOC(=O)C1(Nc2nccs2)Sc2ccccc2NC1=O (configuration not stated) 24.1%, CC(C)C(=O)NC(=S)N1CCc2ccccc21 -40.2%, Cn1c(N/N=C/c2cccs2)nc2c1c(=O)n(Cc1ccccc1)c(=O)n2C -22.5%, CN1CCN(CC(O)COCCOc2ccc(Br)cc2)CC1 (configuration not stated) -26%, Cc1ccc(S(=O)(=O)NC(C)C(=O)Nc2ccc3c(c2)OCO3)cc1 (configuration not stated) -7.4%, C=CCn1c(CSc2ccccc2[N+](=O)[O-])n[nH]c1=S -1.6%, Nc1cc(S(=O)(=O)c2ccc(O)c(N)c2)ccc1O -4.4%, Cc1cc(C)c(S(=O)(=O)Nc2ccncc2)cc1C -25.9%, COc1cc(SC)ccc1C(=O)OC1CCOC1=O (configuration not stated) 7.7%, CCCNC(=O)COC(=O)CCC(=O)c1cccs1 -7.8%, CC(=O)/C(C(=N)N1CCN(c2cccc(Cl)c2)CC1)=C(\C)O 24.8%, CCOc1ccc(C2C(C(=O)c3ccco3)=C(O)C(=O)N2CCN2CCOCC2)cc1 (configuration not stated) 8.2%, C=C(C(=O)O)C1CCC2(C)CCCC(C)(O)C2C1 (configuration not stated) -0.6%, O=C(CSc1cccc2cccnc12)OCC(=O)c1ccccc1 -30.2%, COc1cccc(C(=O)C2CCCN(C(=O)CCC3=NNC(=O)CC3)C2)c1 (configuration not stated) -14.9%
